Results filed as inconclusive are left out. A call without a number means that no potency is given here. Unmarked numbers belong to inactive results. The source made the active and inactive calls. Calls come from the whole dose curve; as a rule, active = well fitted activation curve with a large enough effect; inconclusive = small, poorly fitted or top-dose-only effect; inactive = flat fitted curve, though single readings scatter.

A short description of this test: qHTS assay to identify small molecule phospholipidosis (PLD) inducers (AID 1259344). To be noted: HepG2 phospholipidosis, LipidTOX Red imaging, 24 h; series mostly up to 38.3 µM. Put shortly:
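HepG2 cells on collagen I, attached 4 h at 37 C, were co-treated with compound and LipidTOX Red dye for 24 h at 37 C, then fixed with paraformaldehyde plus Hoechst 33342 and imaged by high-content microscopy for phospholipid accumulation.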
As to `O=P1(N(CCCl)CCCl)NC(OO)CCO1` (stereo unspecified), the Potency result is “inactive”.

For `COC(=O)[C@H]1[C@@H](OC(=O)c2ccccc2)C[C@@H]2CC[C@H]1N2C`, the Potency result is “inactive”.

Regarding `O=C1CN=C(c2ccccc2)c2cc(Cl)ccc2N1`, the Potency entry was “inactive”.

`C=C[C@H]1CN2CC[C@H]1C[C@H]2[C@H](OC(=O)OCC)c1ccnc2ccc(OC)cc12`: the Potency result is “inactive”.

On to `CCc1cc(OC)c(C[C@@H](C)N)cc1OC`, for which the Potency result is “inactive”.

As to `CC(C)[C@H]1C(=O)N2CCC[C@H]2[C@]2(O)O[C@](NC(=O)[C@@H]3C[C@@H]4c5cccc6[nH]cc(c56)C[C@H]4N(C)C3)(C(C)C)C(=O)N12`, the Potency entry is “inactive”.

In the case of `C[C@]12CC[C@H]3[C@@H](CCC4=C(Cl)C(=O)CC[C@@]43C)[C@@H]1CC[C@@H]2O`, the Potency entry is “inactive”.

`Clc1ccc(C(Cn2ccnc2)OCc2csc3c(Cl)cccc23)c(Cl)c1` (stereo unspecified): the Potency result was “inactive”.

Take `C[C@@H]1[C@@H]2Cc3ccc(O)cc3[C@@]1(C)CCN2CC1CC1`: the PLD induction is 5.17% [at 7.66 µM].

On to `C[C@@H]1[C@H]2Cc3ccc(O)cc3[C@]1(C)CCN2C`, for which the Potency entry was “inactive”.

Regarding `CC(C)C[C@H]1C(=O)N2CCC[C@H]2[C@]2(O)O[C@](NC(=O)[C@@H]3C[C@@H]4c5cccc6[nH]cc(c56)C[C@H]4N(C)C3)(C(C)C)C(=O)N12`, the Potency entry was “inactive”.

Regarding `[H+].[H+].[Hg+2].[O-]B([O-])[O-].[c-]1ccccc1`, the Potency entry was “inactive”.

With `C=CCC1([C@@H](C)CCC)C(=O)NC(=O)NC1=O`, the Potency entry is “inactive”.

On to `c1ccc2c(c1)Sc1ccccc1N2C[C@@H]1CN2CCC1CC2`, for which the Potency entry was “inactive”.

Consider `C[C@@H](Cc1ccccc1)NCCC(c1ccccc1)c1ccccc1`, for which the Potency result is “inactive”.

For the compound `CC[C@H]1[C@@H]2C[C@H]3[C@@H]4N(C)c5ccccc5[C@]45C[C@@H](C2[C@H]5O)N3[C@@H]1O` (stereo partly specified), the Potency entry was “inactive”.

For `CC(N)Cc1ccc2c(c1)OCO2` (stereo unspecified), the PLD induction is -3.76% [at 1.53 µM].

As to `CN1c2ccccc2C(NCCCCCCC(=O)O)c2ccc(Cl)cc2S1(=O)=O` (stereo unspecified), the Potency result is “inactive”.

On to `CN[C@]1(c2ccccc2Cl)CCCCC1=O`, for which the Potency result was “inactive”.

On to `C[C@]12CC[C@@H]3c4ccc(OC(=O)N(CCCl)CCCl)cc4CC[C@H]3[C@@H]1CC[C@@H]2OP(=O)(O)O`, for which the Potency result was “inactive”.

With `CC(=O)[C@@]1(O)CC[C@H]2[C@@H]3CCC4=CC(=O)CC[C@]4(C)C3(F)[C@@H](O)C[C@@]21C` (stereo partly specified), the Potency entry is “inactive”.

These data come from PubChem BioAssay (Tox21).
